Compounds with a hit are over-represented: about 4.3% of the library has one in this group of screens.
uPA surface inh: inhibitors of cell surface uPA generation. cell surface uPA generation assay, qHTS. Potency, µM (series often up to 38.3 µM), actives largely listed as inhibitors. 0.31% of 330,000 active; active means well fitted inhibition curve with a large enough effect; inconclusive means small, poorly fitted or top-dose-only effect; inactive means no such curve, though single readings can be large or run the other way; tested in mouse RAW 264.7 cells; further: nearly all actives have a fitted effect of over 55% in size
SW480 rereplic: induces DNA re-replication in SW480 colon adenocarcinoma cells; 1.8% of 340,000 active; Potency, µM (top dose mostly 46.1 µM), hits mostly activators; SW480 DNA re-replication, Hoechst DNA content imaging, 48 h; further: nearly all actives have a fitted effect of over 55% in size
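250 cells/well; 23 nL cpd via pin tool; 48 hr, 37 C, 5% CO2; Hoechst 40 min; imager read of total nuclear intensity, ex 405/em 500-530 nm.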
Giardia kill: kills Giardia lamblia | Giardia lamblia trophozoite viability | activity change, % at 7.66 µM, hits read low | 0.15% of 340,000 active | AID 540267; in the data active means activity change below about -80%; inconclusive means between about -30% and that limit;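 further: parasites exposed to compound for two days anaerobically before the ATP read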
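Trophozoites 100 cells/well + cpd; 48 hrs, 37 deg C, anaerobic. ATPLite 1-Step added, 15-30 min RT, luminescence read (ATP-based viability).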
MCF10A rereplic: inducers of DNA re-replication in MCF 10A breast cells; MCF 10A DNA re-replication, Hoechst nuclear intensity, 48 h; Potency, µM (highest dose often 46.1 µM), usual class: activators; 2.9% of 350,000 active; AID 624296; further: nearly all actives have a fitted effect of over 50% in size
Each line names hits and unclear results; the compound was inactive in the other large screens. Unless noted, the call rests on the fitted dose curve; in most records, active means well fitted activation curve with a large enough effect; inconclusive means small, poorly fitted or top-dose-only effect; inactive means no such curve, though single readings can be large or run the other way.

CCOC(=O)c1sc2ncn(C(C)C(=O)OCC)c(=O)c2c1C (configuration not stated)	none
O=[N+]([O-])c1cccc(S(=O)(=O)N2CCN(c3nc(-c4ccccc4)nc4ccccc34)CC2)c1	none (no result: uPA surface inh, SW480 rereplic, MCF10A rereplic)
O=C(O)Cn1cc(C(=S)N2CCCCC2)c2ccccc21	uPA surface inh inconclusive, MCF10A rereplic 0.58µM
COc1cc(/C=N\Nc2nc3ccccc3[nH]2)cc(OC)c1OC	MCF10A rereplic inconclusive
O=C(Nc1ccc(F)cc1F)c1cccc(C(=O)Nc2ccc(F)cc2F)n1	SW480 rereplic 16µM, MCF10A rereplic 6.5µM
CC(C(=O)N1CCCC1)N1CCN(S(=O)(=O)c2ccccc2)CC1 (configuration not stated)	none
Nc1c(Cl)cc(C2=NCCn3c2c2ccccc2[n+]3[O-])cc1Cl	Giardia kill inconclusive
CCOC(=O)C1=C(C)N(C)C(C)=C(C(=O)OCC)C1c1ccc(Cl)cc1	SW480 rereplic inconclusive, MCF10A rereplic 23µM
Cc1ccc(COc2ccc(/C=N/NC(=O)c3nnn(-c4nonc4N)c3COc3ccc(F)cc3)cc2)cc1	none
CC1=C(CO)C(=O)OC([C@@H](C)C2CC[C@H]3C4C[C@H]5O[C@]56[C@@H](O)C=CC(=O)[C@]6(C)C4CC[C@]23C)C1 (some centres not stated)	uPA surface inh inconclusive, SW480 rereplic inconclusive, MCF10A rereplic 2.31µM
COc1ccc(NC2=C(NCCO)C(=O)c3ccccc3C2=O)cc1	SW480 rereplic 18µM, MCF10A rereplic inconclusive
Cn1c(=O)c2c(ncn2CC(=O)NC[C@H]2O[C@@H](n3cnc4c(N)ncnc43)[C@H](O)[C@@H]2O)n(C)c1=O	none
CCOC(=O)C1=C(O)c2ccccc2C(=O)/C1=C\c1ccc(CC)cc1	SW480 rereplic 6.5µM, MCF10A rereplic 8.2µM (no result: uPA surface inh)
CN[C@H]1[C@@H](O)[C@@H](NC)[C@@H]2O[C@@]3(O)C(=O)C[C@@H](C)O[C@H]3O[C@H]2[C@H]1O	none (no result: uPA surface inh, Giardia kill)
COc1ccc2c(c1)C(=O)[C@H](O)[C@@H](c1ccc(OC)c(Br)c1)O2	uPA surface inh inconclusive, SW480 rereplic 4.11µM, MCF10A rereplic inconclusive
Cc1ccc(C2=NN(C(=O)CCl)C(c3cccs3)C2)o1 (configuration not stated)	SW480 rereplic 5.8µM, MCF10A rereplic inconclusive
CCOc1ccc(CSC(=N)N)cc1Cl	uPA surface inh inconclusive, SW480 rereplic inconclusive, MCF10A rereplic 18.4µM
COc1ccccc1NC(=O)Cn1nnc(-c2ccccc2NC(=O)c2ccco2)n1	MCF10A rereplic inconclusive
Cn1cccc1/C=C1\Cc2ccccc2C1=O	none
COc1cc(C2c3cc4c(cc3OC(NCc3ccccc3)C2C)OCO4)cc(OC)c1OC (configuration not stated)	SW480 rereplic 4.61µM, MCF10A rereplic 1.64µM
COc1ccccc1NC(=S)N1CCC(c2nc3cc(C)c(C)cc3[nH]2)CC1	none
Cc1cc(C(=O)NNC(=O)/C=C/c2ccco2)c(C)o1	SW480 rereplic inconclusive
c1ccc(-c2cn3nc(-c4ccccc4)c(-c4ccccc4)nc3n2)cc1	SW480 rereplic 9.2µM, MCF10A rereplic 7.31µM
CCOc1ccc(OCCC(=O)OCC(=O)N(CC)c2c(N)n(Cc3ccccc3)c(=O)[nH]c2=O)cc1	none
COc1ccc(/C=C/C(=O)c2ccccn2)cc1	MCF10A rereplic inconclusive
Cc1ccc(N=Cc2c(O)ccc3ccccc23)cc1F	SW480 rereplic inconclusive, MCF10A rereplic inconclusive
CCCN1CNc2c(c(=O)[nH]c(=S)n2CCc2cc(C)cc(C)c2)C1	none (no result: uPA surface inh, SW480 rereplic, MCF10A rereplic)
COc1cc(NS(=O)(=O)c2ccc(N/C=C(\C#N)c3nc4cc(Cl)ccc4o3)cc2)nc(OC)n1	SW480 rereplic inconclusive, MCF10A rereplic inconclusive
COCCNC(=S)NN=C1CCCCC1	SW480 rereplic 18µM
O=C(N/N=C/c1ccccc1OC(=O)c1ccc2c(c1)OCO2)c1ccccc1	SW480 rereplic inconclusive, MCF10A rereplic 21µM
COc1cc(OC)c(C(=O)/C=C/c2ccc(OCc3ccccc3)c(OC)c2)c(OC)c1	SW480 rereplic inconclusive
O=[N+]([O-])c1ccc(CSc2nnc(SCc3ccccc3)s2)cc1	MCF10A rereplic 6.51µM
Cc1ccc(-n2c(-c3cccc(C)c3)n[nH]c2=S)cc1	SW480 rereplic inconclusive, MCF10A rereplic 21µM
COc1ccc(OC)c(C(=O)CN2CCN(S(=O)(=O)c3ccc(Br)cc3)CC2)c1	SW480 rereplic inconclusive, MCF10A rereplic 23µM
CCCCCCCN(C(=O)CCl)c1ccccc1C	SW480 rereplic 7.3µM
Cc1nn2c(NCc3ccccn3)cc(C(C)C)nc2c1-c1ccccc1	SW480 rereplic inconclusive, MCF10A rereplic inconclusive
COc1ccc(/C=C/C(=O)c2ccccc2)c(OC)c1	SW480 rereplic inconclusive

Screens as filed in PubChem BioAssay.
